Compounds with a hit are over-represented: about 22% of the library has one in this group of screens.
Shiga toxin inh – inhibitors of Shiga toxin in Vero cells | Vero cells, Shiga toxin protein synthesis inhibition reporter | inhibition, % at 38.7 µM | 290,000 tested, 9.2% active; in the data active = inhibition mostly above about 28%, no sharp cut-off; inactive = mostly below about 43%
Pf growth 96h – P. falciparum growth inhibition at 96 hours | P. falciparum luciferase reporter growth, 96 h | Potency, µM (highest dose often 28.7 µM), usual class: inhibitors | 320,000 tested, 6.9% active | AID 504834
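Luminescence readout: decreased luciferase signal marks inhibited growth of reporter-expressing P. falciparum in infected red cells (2% hematocrit, 0.05% parasitemia final), exposed to compound two generations (96 h, 37 C, 5% CO2).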
Pf growth 48h – P. falciparum growth inhibition at 48 hours (one generation). Potency, µM (top dose mostly 28.7 µM), actives largely listed as inhibitors. 310,000 tested, 5.9% active. P. falciparum luciferase growth in erythrocytes, 48 h. AID 504832
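A one-generation exposure of luciferase-tagged malaria parasites in RPMI 1640/Albumax erythrocyte culture, 37 C and 5% CO2. Inhibition is inferred from decreased luminescence after adding detection reagent.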
LmPK inh – blocks Leishmania mexicana pyruvate kinase activity; 290,000 tested, 0.37% active; AID 1721; purified LmPK, Kinase-Glo ATP luminescence, 1 h; Potency, µM (highest dose often 57.5 µM), hits mostly inhibitors; Q27686
Target sequence (Q27686 whole entry, looked up): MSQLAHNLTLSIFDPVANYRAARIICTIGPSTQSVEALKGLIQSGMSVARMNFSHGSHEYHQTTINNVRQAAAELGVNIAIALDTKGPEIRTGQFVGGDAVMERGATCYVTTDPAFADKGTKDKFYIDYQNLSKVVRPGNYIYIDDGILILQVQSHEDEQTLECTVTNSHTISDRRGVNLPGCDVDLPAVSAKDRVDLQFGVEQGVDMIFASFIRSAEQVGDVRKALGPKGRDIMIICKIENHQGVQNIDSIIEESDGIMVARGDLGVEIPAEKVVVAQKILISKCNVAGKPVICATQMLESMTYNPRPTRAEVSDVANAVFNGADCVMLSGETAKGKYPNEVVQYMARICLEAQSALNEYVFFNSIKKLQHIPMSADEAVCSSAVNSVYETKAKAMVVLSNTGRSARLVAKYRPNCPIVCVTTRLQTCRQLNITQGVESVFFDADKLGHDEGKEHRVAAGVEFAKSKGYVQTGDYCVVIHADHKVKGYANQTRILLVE
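qHTS format; LmPK 0.1 nM; substrates PEP 0.5 mM and ADP 0.1 mM. One-hour room-temperature incubation, then coupled luciferase luminescence; 0.5 nM enzyme wells mark activation.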
Cycloheximide cs – counter-screen hit for Shiga toxin inhibitors, cycloheximide. cell reporter, cycloheximide protein synthesis inhibition counterscreen. max response, %. 300,000 tested, 12% active; in the data active = max response mostly above about 13%, no sharp cut-off; inactive = mostly below about 14%; also: read at 38.3 µM for the half of the compounds with a filed dose
Each line names hits and unclear results; the compound was inactive in the other large screens. Unless noted, calls follow the shape of the dose curve; as a rule, active = well fitted inhibition curve with a large enough effect; inconclusive = small, poorly fitted or top-dose-only effect, or another doubt; inactive = no such curve, though single readings can be large or run the other way.

Cc1c(C)n(Cc2ccc(F)cc2)c2ccc(C(=O)N3CCN(c4ccccn4)CC3)cc12	Pf growth 96h inconclusive
Cc1ccc(CNC(=O)c2oc3ccc(S(=O)(=O)N4CCOCC4)cc3c2C)cc1	Pf growth 48h inconclusive (no result: Pf growth 96h)
Cc1cc(N2C(=O)C3C4C=CC(C4)C3C2=O)ccc1Br (centres undefined)	Pf growth 96h 12µM
COc1ccc(Br)cc1C1Nc2cccc3cccc(c23)N1	Pf growth 96h inconclusive, Cycloheximide cs 30 (no result: Shiga toxin inh)
Cc1ccc(S(=O)(=O)N2CCC(C(=O)Nc3ccccc3N3CCCC3)CC2)c(C)c1	Pf growth 96h inconclusive, Pf growth 48h 9.28µM (no result: Shiga toxin inh, LmPK inh, Cycloheximide cs)
O=C(N/N=C/c1coc2ccccc2c1=O)c1cc(Br)c(O)c(Br)c1	Pf growth 96h inconclusive
CC(CC(=O)N1CCc2ccccc21)S(=O)(=O)c1ccc2c(c1)NC(=O)CO2 (centres undefined)	Pf growth 96h 10µM
CSCc1c(C(=O)Nc2ccc(N3CCOCC3)cc2)oc2ccccc12	none (no result: Pf growth 48h)
Cc1nc(NS(=O)(=O)c2ccccc2)sc1NC(=O)Nc1ccc(Cl)cc1	Pf growth 48h inconclusive
CCCCCOC(=O)C1=C(C)N(C)C(=O)NC1c1cc(Br)c(O)c(OC)c1 (centres undefined)	Pf growth 48h inconclusive
COc1ccc(C(C#N)N2N=C(c3ccccc3)CC2c2ccccc2)cc1OC (centres undefined)	Shiga toxin inh 44.3, Cycloheximide cs 68.5
CCN1CCN(c2ccc(S(=O)(=O)N3CCCCC3)cc2NC(=O)c2cccc(Cl)c2)CC1	Pf growth 96h 8.28µM, Pf growth 48h inconclusive (no result: Shiga toxin inh, LmPK inh, Cycloheximide cs)
CC(=O)c1ccc(S(=O)(=O)N2CCN(C(=O)c3ccc(-n4cncn4)c([N+](=O)[O-])c3)CC2)cc1	Pf growth 96h inconclusive (no result: Shiga toxin inh, LmPK inh, Cycloheximide cs)
c1ccc(-c2cccc(-c3ccccc3)n2)cc1	Shiga toxin inh 54, Cycloheximide cs 48 (no result: Pf growth 48h)
COCCCN1Cc2cccc(C(=O)O)c2C1=O	Pf growth 96h 8.28µM (no result: Pf growth 48h)
CCCS(=O)(=O)N1CCCC(C(=O)N2CCCCC2)C1 (centres undefined)	none
Nc1ccc(-c2nc3ccc(N)cc3o2)cc1	Cycloheximide cs 39.5 (no result: Pf growth 48h)
CC(OC(=O)C1=Cc2ccccc2OC1)C(=O)NC(C)(C)C (centres undefined)	none
O=C(/C=C/c1cccnc1)c1cccc(O)c1	none
Cc1c(C(=O)Nc2ccc3c(c2)OCO3)oc2ccccc12	Shiga toxin inh 120.8
COc1cc(-c2nnn(Cc3ccccc3C)n2)cc(OC)c1OC	none
COc1ccc(C(=O)C2CCCN(C(=O)c3ccccc3C(C)=O)C2)cc1F (centres undefined)	Pf growth 96h inconclusive, Cycloheximide cs 30.1
COc1ccc(NC(=O)CSc2nc3c(oc4ccccc43)c(=O)n2Cc2ccco2)cc1Cl	none (no result: Pf growth 96h, Pf growth 48h, LmPK inh)
O=C(NC(Cc1ccccc1)C(=O)O)C1CCN(S(=O)(=O)c2ccccc2C(F)(F)F)CC1 (centres undefined)	none
CC(C)OC(=O)c1cccc2c1C(=O)c1ccccc1-2	Shiga toxin inh 74, Cycloheximide cs 38
COc1ccc(N2C(=O)[C@@H]3[C@H](C2=O)[C@H](C(=O)c2ccc(OC(C)=O)cc2)N2N=CC=C[C@@H]32)cc1	Shiga toxin inh 38.2, Cycloheximide cs 13.7
O=C1c2ccccc2C(Nc2ccc3nc(-c4cccnc4)[nH]c3c2)N1Cc1ccco1 (centres undefined)	Pf growth 96h inconclusive
Cc1ccc(NS(=O)(=O)c2cc(NC(=O)c3ccc4c(c3)NC(=O)CS4)ccc2C)c(C)c1	Pf growth 96h inconclusive, Pf growth 48h inconclusive
OCCC1CN(Cc2ccc(Oc3ncccn3)cc2)CCN1C1CCCCC1 (centres undefined)	none
CSc1ccccc1OCc1cc(C(=O)N(C)CC2COCCO2)no1 (centres undefined)	Shiga toxin inh 61, Cycloheximide cs 30
CC(=O)OCC1OC(Sc2cccc3cccnc23)C(OC(C)=O)C(OC(C)=O)C1OC(C)=O (centres undefined)	none
O=C(c1ccccc1)c1ccc2cc(O)ccc2c1	Shiga toxin inh 72.3, Cycloheximide cs 35.1
COCC(=O)Nc1c(I)c(C(=O)NC[C@@H](O)CO)c(I)c(C(=O)N(C)C[C@@H](O)CO)c1I	none (no result: Shiga toxin inh, LmPK inh, Cycloheximide cs)

Bioassay records: PubChem BioAssay, National Center for Advancing Translational Sciences (NCATS)
